Sampled rows, rich in hits. Any-hit rate of the full collection: about 1.5%.
CCHFV vOTU inh – CCHFV vOTU protease inhibitors, primary screen, biochemical, Pep-AMC substrate, fluorescence; Crimean-Congo hemorrhagic fever virus L polyprotein viral ovarian tumor (vOTU) protease …; inhibition, % at 11.5 µM; 370,000 compounds, 0.55% hits; AID 651958, 2012; in the data active means inhibition above about 30%
VHR inh abs – VHR1 phosphatase inhibitors, primary screen, biochemical, absorbance, uHTS | inhibition, % at 13.3 µM | recombinant VHR phosphatase, pNPP absorbance | AID 1654, 2009 | Dual specificity protein phosphatase 3 (Homo sapiens), P51452 | 290,000 compounds, 0.52% hits; in the data active means inhibition above about 50%
Target sequence (P51452 whole entry, looked up): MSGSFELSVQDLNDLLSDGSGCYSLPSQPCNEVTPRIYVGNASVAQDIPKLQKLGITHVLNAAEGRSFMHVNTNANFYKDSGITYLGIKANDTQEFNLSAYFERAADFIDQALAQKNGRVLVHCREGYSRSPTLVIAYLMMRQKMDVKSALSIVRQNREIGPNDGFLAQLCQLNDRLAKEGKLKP
SSB-PriA inh – inhibitors of Klebsiella pneumoniae PriA binding to SSB C-terminal tail, primary screen, biochemical, AlphaScreen | PriA–SSB C-terminal tail interaction (Klebsiella pneumoniae) | AlphaScreen SSBct-PriA binding, biotinylated peptide | inhibition, % at 33 µM | 430,000 compounds, 0.6% hits; in the data active means inhibition mostly above about 37%, no sharp cut-off; inactive means mostly below about 20%
RN4220 kill – growth inhibition of S. aureus RN4220, primary screen, OD600; 330,000 compounds, 0.33% hits; inhibition, % (concentration not given with the values); 16 h; in the data active means inhibition above about 85%
Sa ugtP lethal – growth inhibition of ugtP-null S. aureus, primary screen, RN4220 ugtP deletion, OD600; 16 h; growth inhibition, % (test concentration not listed); 330,000 compounds, 0.54% hits; AID 1259309, 2017; in the data active means growth inhibition above about 68%
Hits are given with their value; 0 = inactive; - = no result given; + = active, no number; ! = not confirmed by another sample.

SMILES	CCHFV vOTU inh	VHR inh abs	SSB-PriA inh	RN4220 kill	Sa ugtP lethal
CC(C)C(=O)Nc1nnc(CCN2CCOCC2)s1	0	51	0	0	0
O=C(CSc1cccc2cccnc12)NC1CCS(=O)(=O)C1 (centres undefined)	-	-	37.0	-	-
COc1cnc(-c2ccccn2)nc1Oc1cc(Cl)cc(Cl)c1	-	-	62.5	-	-
NS(=O)(=O)c1ccc(NC(=S)NC(=O)C2CCCCC2)cc1	0	0	0	0	89
S=C(Nc1ccccc1)Nc1ccc(Cl)cc1Cl	0	0	0	0	0
Cn1c(Cc2cccs2)nnc1SCC(=O)Nc1ccccc1F	0	-	0	0	0
COC(=O)c1ccc2c(c1O)C(=O)c1ccccc1C2=O	0	0	0	97	97
COc1ccc(CN2C=C3C(=O)C(C)(OC(=O)C4CCCC4)C(=O)C=C3C=C2c2ccsc2)cc1 (centres undefined)	0	0	0	0	0
CN1C(=O)c2cccc(NC(=O)C3c4ccccc4Oc4ccccc43)c2C1=O	-	-	0	-	-
O=C(c1cnc2ccccc2n1)N1CCC(c2nnc(C3CC3)o2)CC1	-	-	0	-	-
CC(=O)c1ccc2nc(N)sc2c1	-	-	0	-	-
CCn1ccnc1CNCc1cn(-c2cc(C)ccc2C)nc1-c1ccccc1	0	0	87	0	0
CCCC(CN1CCCC1CN1C(N)=NCC1Cc1ccccc1)N1CC(Cc2ccccc2)N(CCc2ccc(Cl)c(Cl)c2)C1=N (centres undefined)	-	-	-	100.8	100.5
CC(C)(C)C(=O)Nc1nc(CC(=O)NCc2ccc(Cl)cc2)cs1	-	-	0	-	-
CC1CC[C@]2(C(=O)O)CC[C@]3(C)C(=CCC4[C@@]5(C)CCC(O)C(C)(C)C5CC[C@]43C)C2C1C (some centres undefined)	-	-	-	100	100
O=C(CSc1ccccc1)N(CCN1CCOCC1)c1nc2c(F)cccc2s1	-	-	0	-	-
CCOC(=O)C(O)(c1ccc(NC(=S)NC(=O)c2ccc(Cl)cc2Cl)cc1)C(F)(F)F (centres undefined)	0	0	0	0	84
O=C(NN=Cc1ccc([N+](=O)[O-])o1)C1COc2ccccc2O1 (centres undefined)	-	-	0	0	0
COc1cc2nc(N(CCCN(C)C)C(=O)c3ccc(C(=O)c4ccccc4)cc3)sc2cc1OC	0	-	37!	0	0
COc1ccc([N+](=O)[O-])cc1NC(=O)Nc1ccccc1	0	0	0	95.2	83.4
COc1ccc(C(=O)/C(C#N)=N/Nc2ccccc2[N+](=O)[O-])cc1	0	0	-	-	-
COc1cccc(OCC(=O)Nc2ccc3c(c2)C(=O)NCCO3)c1	-	-	0	-	-
CC(C)[C@@H]1CN=C(N)N1C[C@@H]1CCCN1C[C@H](C)N1C[C@@H](Cc2ccccc2)N(CCc2ccc(Cl)c(Cl)c2)C1=N	-	-	0	100.7	100.5
CS(=O)(=O)Nc1ccc(N2CCN(c3ccc(C(F)(F)F)cn3)CC2)nc1	0	0	0	0	0
COc1ccc(N2CCN(Cc3csc(C)c3-c3ccc(C)cc3)CC2)cc1	0	0	91	0	0
SMILES	CCHFV vOTU inh	VHR inh abs	SSB-PriA inh	RN4220 kill	Sa ugtP lethal
O=C(O)CSc1nnc(COc2cccc3ccccc23)n1Cc1ccccc1	0	0	0	0	0
N#CC(C#N)=c1ccc2c(c1)N1C3=C(CCCC3)CC3CCCCC31N=2 (centres undefined)	0	0	0	91	92
O=C(NCC[C@H](O)c1cc2ccccc2o1)c1ccccc1C(F)(F)F	-	-	0	-	-
CCCC[N+]12C3C[C@H](C4[C@H](O)[C@]5(C[C@@H]41)c1ccccc1N(C)[C@@H]35)[C@H](CC)[C@H]2O (some centres undefined)	0	0	49.4	0	0
CCOc1cc(C(NC(=O)OCc2ccccc2)NC(=O)OCc2ccccc2)ccc1OC	-	-	0	-	-
COc1ccc(Nc2nc(Nc3ccc4c(c3)OCO4)nc(N3CCOCC3)n2)cc1	-	-	38.0	-	-
Cc1ccc(NC(=S)NC(=O)C2CCCCC2)c(Br)c1	0	-	0	0	87
O=C(Cc1cccs1)NCCCn1ccnc1-c1ccccc1	-	-	0	-	-
C=CCNC(=S)NNC(=O)c1ccccn1	-	-	148	-	-
CSc1ccc(/C=N/NC(=O)c2ccc(O)cc2)cc1	0	60	-	-	-
O=C(NC(NCc1cccnc1)C(Cl)(Cl)Cl)c1cccc2ccccc12 (centres undefined)	0	54	0	0	0
COc1ccc(C)cc1NC(=O)CS(=O)c1ncc(-c2ccccc2)n1C (centres undefined)	-	-	79	-	-
O=C(NC(=S)Nc1ccc(F)c(Cl)c1)C1CC1	0	0	0	0	0
Cc1ccc(C(=O)N/C(=C\c2ccco2)C(=O)NCCCn2ccnc2)cc1C	0	0	86	0	0
CC(C)(C)c1ccc(C(=O)OC/C(O)=C(\C#N)c2nc3ccccc3s2)cc1	0	0	0	0	85
